Hits are enriched below; roughly 3.6% of the tested compounds scored in any of these assays.
SKOV3 invasion = ovarian cancer metastasis inhibition, 3D TME model | SKOV3ip1-GFP adhesion/invasion on 3D omental model, fluorescence | Potency, µM (highest dose often 45.8 µM), for inactives: top-dose activity change, negative = inhibition, hits mostly inhibitors | 0.1% of 46,000 active | AID 1963576;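 note: plate controls were DMSO wells for no effect and tomatine positive control wells for full effect; nearly all actives have a fitted effect of over 65% in size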
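qHTS, 4-pt dose (0.36-46 umol/L); SKOV3ip1-GFP, 1,200 cells/well, no FBS; primary omental fibroblast/mesothelial co-culture 48 h pre-grown; 2 h RT + 16 h 37 C; PBS wash, 4% PFA; GFP count 488/509 nm.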
PMP22 txn = PMP22 gene transcription modulation. S16 Pmp22-F2sN Schwann cells, FLuc/NLuc coincidence luminescence, 24 h. Potency, µM (series often up to 57.5 µM), without a hit: at the top dose activity change, negative = inhibition, hits mostly inhibitors. 2% of 43,000 active; active = clear falling dose curves in both reporters; inconclusive = both reporters move, but less clearly or upward; inactive = either reporter flat; the % is the NLuc reporter signal; note: % is set by controls: 0 for no effect and ±100 for the full control effect
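qHTS, 1536-well. Cells seeded, compounds added by pin tool, 24 h 37C. Nano-Glo reagent 1 (lysis/FLuc), 10 min RT, read; Stop&Glo, 10 min RT, read NLuc.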
GALC G270D act = galactocerebrosidase G270D activity enhancement, cell-based | Potency, µM (titrated, usually from 57.5 µM), usual class: activators | P54803 | 145M-Twi-hGALC-G270D cells, HMU-beta-Gal fluorescence, 48 h | 0.1% of 45,000 active; note: 0% is about no effect; nearly all actives have a fitted effect of over 65% in size
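qHTS, 1536-well; 145M-Twi-hGALC-G270D cells (WT line also made) in DMEM/F12 + 10% FBS; compound incubation on live cells; HMU-β-gal 0.1 mM final, pH 5.2, NaTC; carbonate stop; fluorescence increase = enhanced residual activity.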
mTORC1 inh = inhibitors of mTORC1 signaling in Tsc2-/- p53-/- MEF cells | Potency, µM (series often up to 38.3 µM), for the others: at the top dose activity change, negative = inhibition, usual class: inhibitors | Tsc2-/- p53-/- MEF, phospho-rpS6 immunofluorescence/PI, 24 h | 0.78% of 44,000 active;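 note: plate controls were DMSO for no effect and rapamycin for full effect; nearly all actives have a fitted effect of over 50% in size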
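Tsc2-/-, p53-/- mouse embryonic fibroblasts (empty-vector line) exposed to compound 24 hrs at 37 C, fixed, immunostained for phospho-rpS6 and counterstained with propidium iodide. Acumen laser scanning gives % positive cells from Alexa 488/PI ratio, thresholded using 7.5 nM rapamycin; PI count gives viability.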
NTMT1 inhibitor = inhibitors of human N-terminal methyltransferase NTMT1; Q9BV86; 2.5% of 59,000 active; NTMT1 MTase-Glo SAH luminescence, purified enzyme; Potency, µM (titrated, usually from 114 µM), for the others: top-dose activity change, negative = inhibition, actives largely listed as inhibitors;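 note: plate controls were DMSO vehicle for no effect and no enzyme for full effect; nearly all actives have a fitted effect of over 65% in size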
Target sequence (Q9BV86 whole entry, looked up): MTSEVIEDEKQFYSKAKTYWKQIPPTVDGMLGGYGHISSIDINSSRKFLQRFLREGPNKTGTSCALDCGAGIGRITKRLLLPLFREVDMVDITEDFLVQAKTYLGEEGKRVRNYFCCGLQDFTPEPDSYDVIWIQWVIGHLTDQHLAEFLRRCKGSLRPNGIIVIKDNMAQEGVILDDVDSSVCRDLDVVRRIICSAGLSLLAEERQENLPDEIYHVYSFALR
S16 F2sN tox = toxic to S16 Pmp22-F2sN Schwann cells; AID 1508642; Potency, µM (doses to about 57.5 µM), for inactives: top-dose activity change, negative = cytotoxicity, actives largely listed as cytotoxic; S16 Pmp22-F2sN Schwann cells (luciferase reporters placed in the Pmp22 gene) viability, CellTiter-Glo, 24 h; 0.48% of 43,000 active; note: % is set by controls: 0 for no effect and ±100 for the full control effect; nearly all actives have a fitted effect of over 65% in size
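Luminescence from CellTiter-Glo, read by CCD camera after a 15 min room-temperature incubation, served as the viability signal. Reporter Schwann cells (S16 Pmp22-F2sN) had been treated with pin-transferred compounds for 24 h at 37C.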
* marks the source's active call; other numbers are inactive results; i = inactive; ? = inconclusive; . = no result given; ! = not confirmed by another sample; [ ] = another dose, or the depositor's remark. Unless noted, calls come from the whole dose curve; as a rule, active = well fitted curve in the direction sought with a large enough effect; inconclusive = small, poorly fitted or top-dose-only effect, or another doubt; inactive = no such curve, though single readings can be large; an effect the other way counts as inactive or inconclusive. Potency is the fitted concentration of half-maximal effect.

SMILES	SKOV3 invasion	PMP22 txn	GALC G270D act	mTORC1 inh	NTMT1 inhibitor	S16 F2sN tox
COc1cc(OC)cc(-c2nc3nc(C)c(CCC(=O)Nc4ccc(F)cc4F)c(C)n3n2)c1	-4%	-16%	?	3%	89µM*	?
Cc1cccc(CS(=O)(=O)c2ncc(Cl)c(C(=O)NCc3ccccc3)n2)c1	-12%	?	i	18µM*	3%	20µM*
COc1cc(/C=C/C(=O)OC(C)(C)C(OC2OC(CO)C(O)C(O)C2O)C(=O)OCc2ccc(OC3OC(CO)C(O)C(O)C3O)cc2)ccc1O (stereo not given)	.	.	.	.	-12%[12.6 µM]	.
COc1ccc(C[C@@H](C)[C@@H](C)Cc2ccc(OC)c(OC)c2)cc1OC	16%	.	.	.	11%	.
O=C(O)c1ccc(-c2noc(-c3ccccc3F)n2)cc1	.	.	.	.	22µM*	.
COc1ccc(N2CCN(C(=O)Nc3ccc(Cl)cc3)CC2)cc1	?	-2%	i	7%	-18%	-2%
CN(C)c1ccc(Nc2c3ccc(NC(=O)CCN4CCCC4)cc3nc3cc(NC(=O)CCN4CCCC4)ccc23)cc1	.	.	.	.	6.3µM*	.
O=C1CCCC2=C1C(c1[nH]ncc1Cl)N=C(c1nc3ccccc3o1)N2 (stereo not given)	.	.	.	.	6%	.
Cc1ccc(NS(=O)(=O)c2cc3c(cc2N[C@@H](C)CO)NC(=O)CC3)cc1C	.	.	.	.	-7%	.
NC(=O)Nc1cc(-c2ccc(CN3CCOCC3)c(F)c2)sc1C(=O)N[C@H]1CCCNC1	.	.	.	.	11%[57.5 µM]	.
COc1ccc(CNC(=O)c2nc(Cn3nc(C)c(Br)c3C)no2)cc1OC	i	-10%	i	0%	89µM*	-7%
CCc1ccc(C(=O)c2cnc3ccc(F)cc3c2S(=O)(=O)c2ccccc2)cc1	-10%	?	i	12µM*	1%	-30%
COc1ccc(C(=O)/C=C/c2cn(CC(O)CN3CCCCCC3)c3ccccc23)cc1OC (stereo not given)	-15%	?	i	-15%	45µM*	-20%
C=CCc1ccc(OC(C)Cc2ccc(OC)c(OC)c2)c(OC)c1 (stereo not given)	.	.	.	.	26%[29.8 µM]	.
c1ccc(CN(CC2=NCCN2)c2ccccc2)cc1	.	.	i	.	5%[57.5 µM]	.
Cc1cccc(NC(=O)c2sc3nc(-c4cc5ccc(O)cc5oc4=O)[nH]c(=O)c3c2C)c1	-1%	?	i	6%	7.1µM*	-8%
Cc1c(Cl)cccc1NC(=O)c1cc2sccc2n1Cc1ccc(F)cc1	i	-10%	i	-4%	89µM*	?
Cc1ccc(Cl)cc1N1CCN(C(=O)c2ccc(CS(=O)(=O)c3ccc(Br)cc3)o2)CC1	i	?	i	-11%	11%	?
Brc1ccc(Nc2c3c(nc4nncn24)CCC3)cc1	1%	?	i	5.8µM*	8%	-25%
O=C(/C=C/c1ccc(Cl)cc1)Nc1cccc([S+](=O)([O-])Nc2ccccc2F)c1	.	.	.	.	1%[57.5 µM]	.
COc1ccccc1NC(=O)C1=C(C)Nc2nc(SCc3cc(C)ccc3C)nn2C1c1ccccc1 (stereo not given)	8%	17µM*	i	-3%	7%	10µM*
O=C(Nc1cccc([S+](=O)([O-])Nc2ccccc2F)c1)c1ccccc1	.	.	.	.	5%	.
CC(=O)c1ccc(N2CCN(S(=O)(=O)c3ccc4c(c3)CC(C)N4C(=O)C3CCC3)CC2)cc1 (stereo not given)	i	13µM*	i	-7%	-3%	?
CCOC(=O)c1ccccc1NC(=O)C1CCN(c2ncnc3c2nc2n3CCCCC2)CC1	i	?	i	-4%	5%	1%
COc1ccc(C2c3c(-c4c(C)cc(C)cc4O)n[nH]c3C(=O)N2Cc2ccco2)cc1 (stereo not given)	?	?	?	?	4%	-1%
SMILES	SKOV3 invasion	PMP22 txn	GALC G270D act	mTORC1 inh	NTMT1 inhibitor	S16 F2sN tox
COc1ccc(S(=O)(=O)NCC(c2ccco2)S(=O)(=O)c2ccc(C)cc2)cc1C (stereo not given)	3%	?	i	-4%	4%	?
CC[C@@H]1C(=O)N(C)c2cnc(Nc3ccc(C(=O)NC4CCC(N5CCN(CC6CC6)CC5)CC4)cc3OC)nc2N1C(C)C (stereo not given in full)	?	.	.	.	25µM*!	.
CCC(=O)O[C@]1(C(=O)CO)CC[C@H]2[C@@H]3CCC4=CC(=O)CC[C@]4(C)[C@@H]3CC[C@@]21C	-16%	.	.	.	?	.
COc1cc(OC)c(NC(=O)Nc2cccc(OCc3cc(=O)n4ccccc4n3)c2)cc1Cl	12%	?	i	-6%	79µM*	4%
COc1cc(C(=O)NS(=O)(=O)c2ccccc2C)ccc1Cc1cn(C)c2ccc(NC(=O)OC3CCCC3)cc12	?	.	i	.	71µM*	.
COc1ccc(Cn2c(C(=O)O)c(CNCc3ccccc3F)c3ccc(OC)cc32)cc1	i	?	i	12µM*	11%	?
Cc1ccc(NS(=O)(=O)c2ccc3c(ccn3C)c2)cc1C	.	.	.	.	-4%	.
CCCOc1ccc(/C=C/C(=O)Nc2sc(C)c(C)c2C(=O)OCC)cc1OC	-1%	-1%	i	9%	79µM*	1%
